Molecules are shown by their SMILES.

This test concerns Hsp90 CT. The test is described as follows: direct binding to Hsp90 C-terminal domain – biophysical, surface plasmon resonance, orthogonal assay for selective HSP90 inhibitor project, late-stage follow-up (AID 652181). Conditions: Surface plasmon resonance binding to HSP90 domains, at 200 µM, stronger effect = higher value. In general terms: SPR reads the build-up and loss of mass on a sensor chip optically.
The compound `COc1cc(/C=N/Nc2ccc(Cl)c(C(=O)O)c2)ccc1OC(=O)c1ccc(F)cc1` gave a binding of -4.19.

For `Cc1c(-c2nc(-c3ccc(C(C)(C)C)cc3)no2)n(C)oc1=O`, the binding stood at 4.46.

With `CC(=O)Nc1ccccc1OCC(=O)c1cc(C)n(Cc2cccs2)c1C`, the binding was 10.6.

With `CCc1ccc(OCc2ccc(C(=O)OC)o2)cc1`, the binding worked out at 6.78.

`CCOC(=O)C1=C(c2ccc(OC)cc2)C(=O)c2ccccc2C1=O` gave a binding of 11.2.

Compound `COc1ccccc1NC(=O)c1coc(=O)c(Br)c1` returned a binding of 11.7.

In the case of `Cc1cc(NO)nc(-c2ccc(Br)cc2)n1`, the binding turned out to be 0.77.

As to `Cc1c(-c2nc(-c3ccc(C(F)(F)F)cc3)no2)n(C)oc1=O`, the binding was found to be 7.47.

Turning to `CCOC(=O)c1csc(NC(=O)c2cc3ccccc3o2)n1`, the binding worked out at 6.43.

On to `COC(=O)c1ccccc1OCCCOc1ccc(C)cc1OC`, for which the binding is 10.2.

For the origin of these results see PubChem BioAssay AID652181 (The Scripps Research Institute Molecular Screening Center, 2013).
